Assay outcomes deposited in PubChem by National Center for Advancing Translational Sciences (NCATS).
HTT ATP protect = protects HTT-Q103 PC12 cells, measured by ATP | PC12 HTT-Q103 induced, cytoprotection, ATP luminescence, 40 h | Potency, µM (titrated, usually from 56.4 µM), without a hit: cytoprotection (ATP increase), usual class: activators | hit rate 0.14% among 230,000 | AID 1471; note: % of control where 0% means no effect; nearly all actives have a fitted effect of over 45% in size
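Readout: ATPlite luminescence (ATP level). Model: stable PC12, inducible Htt exon1 Q103-GFP. Inducer: tebufenozide, 100 nM final. Compounds: dose series. No G418 in medium.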
NPSR antag = neuropeptide S receptor (human) antagonism, cAMP; Q6W5P4; CHO-NPSR cells, cAMP TR-FRET, antagonist mode; Potency, µM (highest dose often 38.3 µM), inactives show at the highest dose activity change, negative = inhibition, most hits filed as inhibitors; hit rate 1% among 220,000; note: % is set by controls: 0 for no effect and ±100 for the full control effect; nearly all actives have a fitted effect of over 50% in size
Target sequence (Q6W5P4 whole entry, looked up): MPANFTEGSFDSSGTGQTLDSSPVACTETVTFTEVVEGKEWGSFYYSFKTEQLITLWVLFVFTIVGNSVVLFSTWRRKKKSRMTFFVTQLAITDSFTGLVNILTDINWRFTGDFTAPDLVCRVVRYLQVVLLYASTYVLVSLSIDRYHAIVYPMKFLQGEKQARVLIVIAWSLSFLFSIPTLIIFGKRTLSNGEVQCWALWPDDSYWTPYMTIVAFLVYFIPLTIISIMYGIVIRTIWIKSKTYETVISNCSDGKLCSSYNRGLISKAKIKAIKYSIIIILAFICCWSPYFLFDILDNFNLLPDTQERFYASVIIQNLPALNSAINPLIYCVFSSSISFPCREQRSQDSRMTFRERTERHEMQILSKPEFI
ERK EGF inh = blocks ERK signaling stimulated by EGF; Potency, µM (titrated, usually from 11.5 µM), for the others: top-dose activity change, negative = inhibition, hits mostly inhibitors; hit rate 0.41% among 130,000; HEK293-V1b, EGF-stimulated phospho-ERK AlphaScreen;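 note: plate controls were stimulated vehicle wells for no effect and unstimulated vehicle basal for full effect; nearly all actives have a fitted effect of over 55% in size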
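Readout: AlphaScreen signal for phosphorylated ERK in lysed HEK293 cells stably expressing V1b. Stimulus 25 nM EGF, 5 min, following 30 min compound exposure. Data scaled to DMSO basal and full EGF activation.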
IMPase Li inh = membrane-permeable IMPase blocker, potentiated with lithium; AID 1457; Potency, µM (doses to about 59.4 µM), for inactives: at the top dose activity, negative = IMPase inhibition, most hits filed as inhibitors; CHO-M1 cells, IP1 TR-FRET (IP-One), carbachol + lithium; hit rate 0.35% among 210,000;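 note: IP1 builds up when IMPase is blocked and the TR-FRET signal falls; plate controls were basal vehicle for no effect and high inhibitor control for full effect; nearly all actives have a fitted effect of over 50% in size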
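Test compounds were applied to CHO-M1 cells previously cultured for 16–30 h at 2000 per well. A small lithium amount accompanied them; after 30 min at 37C, IP1 was quantified by TR-FRET.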
HttQ103 aggreg = inhibitors of mutant huntingtin aggregate formation in PC12 cells | Potency, µM (doses to about 46.1 µM), for the others: at the highest dose activity change, negative = inhibition, hits mostly inhibitors | PC12 HttQ103-GFP aggregates, Acumen cytometry, 40 h | hit rate 1.1% among 220,000; note: % is set by controls: 0 for no effect and ±100 for the full control effect; nearly all actives have a fitted effect of over 60% in size
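PC12/HTTQ103-GFP, ecdysone-inducible; teb 100 nM; cpd qHTS titration; GFP aggregates read on laser cytometer, Ex 488/Em 500-530 nm.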
The depositor's hits bear a star; [ ] = another dose, or the depositor's remark. Sampled rows, rich in hits. Any-hit rate of the full collection: about 1.9%. Calls come from the whole dose curve; as a rule, active = well fitted curve in the direction sought with a large enough effect; inconclusive = small, poorly fitted or top-dose-only effect, or another doubt; inactive = no such curve, though single readings can be large; an effect the other way counts as inactive or inconclusive. Potency is the fitted concentration of half-maximal effect.

How did CCOC(=O)C1=C(c2ccccc2)O/C(=C(/C#N)C(F)(F)F)S1 do in these assays?
HTT ATP protect: -11%; NPSR antag: 7.9µM*; IMPase Li inh: 2%[38.3 µM]; HttQ103 aggreg: inconclusive

Results for C=CCOc1cccc(C2C(C(=O)c3ccco3)=C(O)C(=O)N2Cc2ccncc2)c1 (centres undefined) ?
HTT ATP protect: -10%[10 µM]; NPSR antag: -4%[46.1 µM]; IMPase Li inh: 5%[38.3 µM]; HttQ103 aggreg: -9%

What do the screens show for `Clc1ccc(Cl)c(Cl)c1Cl`?
HTT ATP protect: -4%; IMPase Li inh: -29%

Results for Cc1ccc(C)c(-c2ccc(C(=O)O)o2)c1 ?
HTT ATP protect: inconclusive; IMPase Li inh: 13%

What do the screens show for `Cc1cccc(C)c1NC(=S)NCCSc1ccc(Cl)cc1`?
HTT ATP protect: 0%; NPSR antag: -37%; ERK EGF inh: 3%; IMPase Li inh: 17%; HttQ103 aggreg: 11µM*

Results for CNc1cc(-c2ccccc2CN(C)C)ncn1 ?
HTT ATP protect: -2%; IMPase Li inh: 11%

Results for O=C(Nc1ccc(Cl)cc1)Nc1cc([N+](=O)[O-])ccc1F ?
HTT ATP protect: -4%[10 µM]; NPSR antag: -12%; ERK EGF inh: 9%; IMPase Li inh: 8%; HttQ103 aggreg: 20µM*

How did COc1ccc(C2c3ccc(O)cc3Oc3ncn(CCN4CCOCC4)c(=N)c32)cc1 (centres undefined) do in these assays?
HTT ATP protect: 23%[10 µM]; NPSR antag: 10%; ERK EGF inh: 13%[57.5 µM]; HttQ103 aggreg: 13%[9.22 µM]

How did O=C(/C=C\c1ccc(O)c(O)c1)OCCc1ccccc1 do in these assays?
HTT ATP protect: -47%[1.9 µM]

How did O=c1cnc2cnc(Oc3ccccc3)nc2n1C1CC1 do in these assays?
HTT ATP protect: 6%; IMPase Li inh: 5%

What do the screens show for `CC(C)c1cccc2cc3c(nc12)-c1cccc(=O)n1C3`?
HTT ATP protect: 19%; ERK EGF inh: 3%; IMPase Li inh: -1%

What do the screens show for `Cc1cc(=O)oc2cc(OCCCN3C(=O)c4ccccc4C3=O)ccc12`?
HTT ATP protect: -4%[10 µM]; NPSR antag: -3%; ERK EGF inh: -1%; IMPase Li inh: -9%; HttQ103 aggreg: 1%

What do the screens show for `N#C/C(=C/Nc1ccccc1)c1ccsc1`?
HTT ATP protect: -8%; NPSR antag: -20%[46.1 µM]; IMPase Li inh: -9%[38.3 µM]; HttQ103 aggreg: 13µM*

Results for O=C(NC(c1ccc(Cl)cc1)c1cc(Cl)c2cccnc2c1O)c1cccnc1 (centres undefined) ?
HTT ATP protect: -71%[10 µM]; NPSR antag: -12%; ERK EGF inh: -2%; IMPase Li inh: -6%; HttQ103 aggreg: 8.9µM*

How did COCCN1C(=O)C(=O)/C(=C(/O)c2ccc(OCC(C)C)cc2)C1c1cccnc1 (centres undefined) do in these assays?
HTT ATP protect: 3%[0.074 µM]

What do the screens show for `Cc1noc(C)c1S(=O)(=O)N1CCc2nc(COc3ccccc3)c3c(c2C1)CO[C@@H](C)C3`?
HTT ATP protect: 8%[10 µM]; IMPase Li inh: 16%

What do the screens show for `C[Si](C)(C/C=C/CC[C@H](O)C1=CCCCC1=O)c1ccccc1`?
HTT ATP protect: -26%; ERK EGF inh: -12%; IMPase Li inh: 20%

What do the screens show for `CC(C)CO/N=C1/C[C@@H](O)[C@@H](O)[C@@H]2[C@@H]3C(=O)N(Cc4ccccc4)C(=O)[C@H]3CC[C@@H]12`?
HTT ATP protect: 2.8µM*

Results for CC1=CC(C)(C)Nc2ccc(OC(=O)CN3C(=O)CCC3=O)cc21 ?
HTT ATP protect: -89%; NPSR antag: -12%[46.1 µM]; IMPase Li inh: 15%[38.3 µM]; HttQ103 aggreg: 6.3µM*

What do the screens show for `CC(=O)N(c1ccc2oc(=O)sc2c1)S(=O)(=O)c1cccs1`?
HTT ATP protect: inconclusive; NPSR antag: -3%[46.1 µM]; IMPase Li inh: 3%[38.3 µM]; HttQ103 aggreg: inconclusive

How did Cc1ccc(-c2c(C(=O)Nc3ccccc3C)c(C)[nH]c(=S)c2C#N)o1 do in these assays?
HTT ATP protect: -22%; NPSR antag: -19%; ERK EGF inh: 24%; IMPase Li inh: 11µM*; HttQ103 aggreg: 27%

Results for N#Cc1c(Cl)nc(SCc2ccccc2)nc1-c1ccccc1 ?
HTT ATP protect: -3%; NPSR antag: -18%[46.1 µM]; IMPase Li inh: 2.5µM*; HttQ103 aggreg: inconclusive

How did CCOC(=O)N1CCN(C(=O)c2cc3c(s2)-c2ccccc2OC3)CC1 do in these assays?
HTT ATP protect: 10%[10 µM]; NPSR antag: -7%[46.1 µM]; IMPase Li inh: inconclusive; HttQ103 aggreg: 7%

Results for C=C(C)[C@@H]1CC[C@]2(C(=O)O)CC[C@]3(C)[C@H](CCC4[C@@]5(C)CC[C@H](O)C(C)(C)[C@@H]5CC[C@]43C)[C@@H]12 (some centres undefined) ?
HTT ATP protect: -24%; IMPase Li inh: 3%

Results for CCOC(=O)CCN1C(=O)[C@H]2[C@H]3[C@H](O)[C@H](O)C/C(=N/OC[C@@H](O)COCc4ccco4)[C@@H]3CC[C@@H]2C1=O ?
HTT ATP protect: -3%[10 µM]

Results for O=S(=O)(c1ccc2c(c1)OCCO2)N1CCC(c2nc3ccccc3[nH]2)CC1 ?
HTT ATP protect: -23%[10 µM]; NPSR antag: -18%[46.1 µM]; IMPase Li inh: 17%[38.3 µM]; HttQ103 aggreg: -9%

How did Cc1nc(NC(=S)Nc2ccccc2)sc1C do in these assays?
HTT ATP protect: -48%; NPSR antag: 1.3µM*; ERK EGF inh: 10%; IMPase Li inh: -3%; HttQ103 aggreg: 6%

What do the screens show for `O=C(/C=C\c1ccc(O)cc1)c1ccc(O)cc1O`?
HTT ATP protect: 5%[1.9 µM]

What do the screens show for `Cc1ccc(S(=O)(=O)O[C@H]2CC(C(C)(C)C)CC[C@@H]2c2ccccc2)cc1` (some centres undefined)?
IMPase Li inh: -4%

How did Cc1ccc(CNC(=O)CC2Nc3c4ccccc4nc(=S)n3C2=O)cc1 (centres undefined) do in these assays?
HTT ATP protect: 1%[10 µM]; NPSR antag: -1%; ERK EGF inh: 4%; IMPase Li inh: 5.6µM*; HttQ103 aggreg: 3%

How did CCOC(=O)c1sc2nc(NC(=O)COc3ccccc3)sc2c1C do in these assays?
HTT ATP protect: -25%; NPSR antag: -2%[46.1 µM]; IMPase Li inh: 13µM*; HttQ103 aggreg: 6%

Results for COc1ccc(Nc2ccc(S(=O)(=O)N3CCCCCC3)cc2[N+](=O)[O-])cc1 ?
HTT ATP protect: 8%[10 µM]; NPSR antag: -26%[46.1 µM]; ERK EGF inh: 20µM*; IMPase Li inh: 14%; HttQ103 aggreg: -16%

How did CNCCCCc1cnc(C)c2[nH]c3ccccc3c12 do in these assays?
HTT ATP protect: 3.5µM*; ERK EGF inh: -4%; IMPase Li inh: 10%

Results for CCCNC1=C(N(C(C)=O)c2cccc(F)c2)C(=O)c2ccccc2C1=O ?
HTT ATP protect: -76%[10 µM]; NPSR antag: 6%; ERK EGF inh: -5%; IMPase Li inh: -2%; HttQ103 aggreg: 11µM*
